Screening results from PubChem.
GalR3 antag: antagonists of human GalR3; AID 651719; HEK293 GalR3-CNG cAMP membrane potential fluorescence; galR3 body fused to GalR1 C-terminus; inhibition, % at 3 µM; O60755; 0.44% of 360,000 active;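 active = inhibition above the screen-wide average plus 3 SD, cut at about 13% in these data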;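 also: forskolin and galanin both at EC90 stimulate the cells; cAMP rise reported by CNG channel membrane potential dye signal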
Target sequence (O60755 1-299 limits assumed): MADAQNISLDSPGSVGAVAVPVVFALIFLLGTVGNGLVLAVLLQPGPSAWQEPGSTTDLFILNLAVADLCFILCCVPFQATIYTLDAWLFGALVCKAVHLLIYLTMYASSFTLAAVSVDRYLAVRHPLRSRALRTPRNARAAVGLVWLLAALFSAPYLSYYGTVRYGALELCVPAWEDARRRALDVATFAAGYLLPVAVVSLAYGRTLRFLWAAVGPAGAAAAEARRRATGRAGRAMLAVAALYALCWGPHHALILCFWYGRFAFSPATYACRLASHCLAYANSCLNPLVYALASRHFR
697 NFkB inh: lowers PMA/ionomycin-induced NF-kB signal in 697 B cells | 697 B-cell NF-kB luciferase reporter, 16 h | inhibition, % at 4 µM | 0.33% of 330,000 active; in the data active = inhibition above about 35%
Jurkat NFkB inh: lowers PMA/ionomycin-induced NF-kB signal in Jurkat cells. inhibition, % at 4 µM. PMA/ionomycin-induced NF-kB luciferase reporter, luminescence. 0.53% of 330,000 active; in the data active = inhibition above about 50%
COUP-TFII inh: NR2F2 (human) inhibition, primary screen | 0.7% of 370,000 active | inhibition, % at 8.6 µM | P24468 | HEK293T NGFI-A luciferase reporter, luminescence;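 active = inhibition above a per-plate cutoff, mean inhibition of test wells between control levels plus 3 SD, cut at about 38% in these data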;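 also: cells cotransfected with COUP-TFII expression vector driving the NGFI-A reporter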
Gli-Sufu block: blocks Gli-Sufu signaling in a luciferase reporter; Sufu-KO-LIGHT fibroblasts, Gli luciferase reporter luminescence; inhibition, % at 5 µM; 0.74% of 340,000 active;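 active = inhibition above about 55%, limit read from the data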
Gal4-VP16 ctr: VP16 inhibition counter-screen for COUP-TFII; shares compounds with COUP-TFII inh; HEK293 Gal4-VP16 luciferase reporter, luminescence; inhibition, % at 8.5 µM; 25% of 2,500 active; AID 687007; in the data active = inhibition above about 13%
NR2F2 inh conf: COUP-TFII (NR2F2) inhibition, confirmation assay; shares compounds with COUP-TFII inh; HEK293 NGFI-A luciferase reporter, luminescence; inhibition, % at 8.5 µM; 45% of 2,500 active; AID 687008;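 active = mean inhibition over three repeats above a set limit taken from the earlier primary screen, cut at about 38% in these data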
Large screens that a line does not name were inactive (follow-up assays come after a bar, where shown). A selection: hits, their analogues and other compounds. The true share with any hit is near 2%.

COc1ccccc1-c1nc(C(=O)NCC2CCCO2)cc2c1[nH]c1ccccc12 (stereo not given)	none (no result: GalR3 antag, COUP-TFII inh)
COC(=O)[C@]12C[C@H](CC(=O)N3CCCC3)C(=O)N(Cc3ccco3)C1=C[C@H](C(C)C)O[C@@H]2C1CC1	none (no result: GalR3 antag, 697 NFkB inh, Jurkat NFkB inh, Gli-Sufu block)
C=C1CC2(CC(c3ccccc3)OC(c3ccccc3)C2)OC1=O (stereo not given)	COUP-TFII inh 46 (no result: 697 NFkB inh, Jurkat NFkB inh) | Gal4-VP16 ctr inactive | NR2F2 inh conf inactive
COc1ccc(CCn2c(N3CCOCC3)nc3c2c(=O)[nH]c(=O)n3C)cc1	none
CCOC(=O)[C@]12CCCCC/C=C\1N(Cc1ccc(OC)cc1)C(=O)[C@H]2CC(=O)NCc1ccccc1	none (no result: GalR3 antag, 697 NFkB inh, Jurkat NFkB inh, Gli-Sufu block)
O=C(COC(=O)c1ccccc1O)NC(c1ccccc1)c1ccccc1	COUP-TFII inh 41 | Gal4-VP16 ctr inactive | NR2F2 inh conf inactive
Cc1ccc(OCCN2CCN(C(=O)CCC(=O)Nc3nnc(CC(C)C)s3)CC2)cc1	COUP-TFII inh 56 | Gal4-VP16 ctr inactive | NR2F2 inh conf inactive
CCc1ccccc1NC(=O)c1cnc2scc(C)n2c1=O	none
Cc1c(C(=O)NCc2ccc3c(c2)OCCO3)sc(=O)n1Cc1ccc(S(=O)(=O)N(C)C)cc1	COUP-TFII inh 45 (no result: 697 NFkB inh, Jurkat NFkB inh, Gli-Sufu block) | Gal4-VP16 ctr inactive | NR2F2 inh conf inactive
CCn1c(SCC(=O)N2CCN(c3ccccc3)CC2)nnc1-c1c[nH]c2ccccc12	COUP-TFII inh 46 (no result: GalR3 antag) | Gal4-VP16 ctr inactive | NR2F2 inh conf inactive
COc1ccc2ccccc2c1/C=N/NC(=O)c1nnn(-c2nonc2N)c1C(C)C	none
Oc1cccc2ccc(Nc3ccccn3)nc12	COUP-TFII inh 39 | Gal4-VP16 ctr inactive | NR2F2 inh conf inactive
CN(CC(=O)Nc1ccc(Cl)c(C(F)(F)F)c1)C(=O)Cc1n[nH]c(=O)c2ccccc12	COUP-TFII inh 46 | Gal4-VP16 ctr inactive | NR2F2 inh conf inactive
CCCCOCCCNC(=O)C[C@H]1C[C@@]2(C(=O)OC)C(=C[C@H](C(C)C)O[C@@H]2C2CC2)N(Cc2ccccc2)C1=O	none (no result: 697 NFkB inh, Jurkat NFkB inh, Gli-Sufu block)
COc1ccc(-c2cc(-c3ccc(OC)c(OC)c3)n[nH]2)c(O)c1	none
Cn1nnnc1SCc1nc2scc(-c3ccc(Cl)cc3)c2c(=O)[nH]1	COUP-TFII inh 46 | Gal4-VP16 ctr inactive | NR2F2 inh conf inactive
O=C(CNC(=O)N1CC(=O)Nc2ccccc21)NCCc1cccc(F)c1	none
O=C(N/N=C/c1cccc2ccccc12)c1ccncc1	none
CC1=CC(=O)C(C(C)C)=C/C1=N\OS(=O)(=O)c1ccc(F)cc1	COUP-TFII inh 92 (no result: GalR3 antag, 697 NFkB inh, Jurkat NFkB inh, Gli-Sufu block) | Gal4-VP16 ctr 29 | NR2F2 inh conf inactive
O=[N+]([O-])c1ccc(C[n+]2cccc3c4ccccc4ccc32)cc1	COUP-TFII inh 58 | Gal4-VP16 ctr inactive | NR2F2 inh conf inactive
O=C(CN1CCN(Cc2ccc(Cl)cc2)C1=O)NCCCN1CCN(c2ccc(F)cc2)CC1	COUP-TFII inh 56 | Gal4-VP16 ctr inactive | NR2F2 inh conf inactive
OC[C@@H]1CN(Cc2ccc(-c3ccccc3)cc2)C[C@H](n2cnc3c(NCc4ccc(F)cc4)ncnc32)O1	COUP-TFII inh 75 (no result: 697 NFkB inh, Jurkat NFkB inh, Gli-Sufu block) | Gal4-VP16 ctr inactive | NR2F2 inh conf 54
Cc1c(C(=O)NCc2ccc(Cl)c(Cl)c2)sc(=O)n1Cc1ccc(S(C)(=O)=O)cc1	COUP-TFII inh 85 (no result: 697 NFkB inh, Jurkat NFkB inh, Gli-Sufu block) | Gal4-VP16 ctr inactive | NR2F2 inh conf inactive
C[C@H]1[C@@H](OC(=O)Nc2ccccc2F)CC[C@@]23CCCN2C(=O)CCC[C@@H]13	none (no result: GalR3 antag, 697 NFkB inh, Jurkat NFkB inh, Gli-Sufu block)
Clc1ccc(C2=Nn3c(Cn4nnc5ccccc54)nnc3SC2)cc1	none
COCCCNC(=O)C[C@H]1C[C@@]2(C(=O)OC)C(=C[C@H](C(C)C)O[C@@H]2C2CC2)N(Cc2ccc3c(c2)OCO3)C1=O	none (no result: GalR3 antag, 697 NFkB inh, Jurkat NFkB inh, Gli-Sufu block)
COc1ccccc1N1CCN(C(=O)C2CCCN(S(=O)(=O)c3ccc4c(c3)CCCN4C(C)=O)C2)CC1 (stereo not given)	COUP-TFII inh 44 | Gal4-VP16 ctr inactive | NR2F2 inh conf inactive
CC(C)(C)c1ccc(C(=O)NCCN2CCOCC2)cc1	none
COC(=O)C1CN(Cc2cn(Cc3ccc(Cl)cc3)nn2)CCS(=O)(=O)N1Cc1ccc(OC)cc1 (stereo not given)	none (no result: GalR3 antag, 697 NFkB inh, Jurkat NFkB inh, Gli-Sufu block)
C=CCn1c(COc2cccc(C)c2C)nnc1SCC(=O)N1CCN(c2ccccc2)CC1	COUP-TFII inh 44 | Gal4-VP16 ctr inactive | NR2F2 inh conf 38
CC(=O)Nc1cccc(O)c1	none
CCn1c(COc2c(C)cccc2C)nnc1SCC(=O)N1CCN(c2ccccc2)CC1	none
COc1ccc(OC)c(NC(=O)O[C@@H]2CC[C@@]34CCCN3C(=O)CCC[C@H]4C2)c1	none (no result: GalR3 antag, 697 NFkB inh, Jurkat NFkB inh, Gli-Sufu block)
CC(C)(C)c1ccc(-c2noc(CCC(=O)NC3CC3)n2)cc1	COUP-TFII inh 56 (no result: GalR3 antag, 697 NFkB inh, Jurkat NFkB inh, Gli-Sufu block) | Gal4-VP16 ctr inactive | NR2F2 inh conf inactive
COC(=O)C1CN(Cc2cn(Cc3ccc(Cl)cc3)nn2)CCS(=O)(=O)N1Cc1ccc(Cl)cc1 (stereo not given)	COUP-TFII inh 38 (no result: GalR3 antag, 697 NFkB inh, Jurkat NFkB inh, Gli-Sufu block) | Gal4-VP16 ctr inactive | NR2F2 inh conf inactive
C=CCNc1nc(-c2sc(NC(=O)C(C)(C)C)nc2C)c(-n2cc(-c3ccccc3)nn2)s1	COUP-TFII inh 38 (no result: 697 NFkB inh, Jurkat NFkB inh, Gli-Sufu block) | Gal4-VP16 ctr inactive | NR2F2 inh conf inactive
O=C(N/N=C/c1ccc[nH]1)c1ccc(COc2cccc3cccnc23)cc1	COUP-TFII inh 73 | Gal4-VP16 ctr 39 | NR2F2 inh conf 89
